By AC50 is commonly meant the concentration at which the activity in the assay is half-maximal.

Consider 57 molecules from PubChem BioAssay AID1851 (National Center for Advancing Translational Sciences (NCATS), 2009).

“And” between values parts separate entries of the source, which are not always exact repeats. Identical values can stand only once. Among all 16,000 compounds or so, about 5,700 (36%) were called active. Another 24% or so got no clear call; they are omitted. This is one part of the list. A number with no mark means an inactive call. Calls come from the whole dose curve; as a rule, active = well fitted curve in the direction sought with a large enough effect; inconclusive = small, poorly fitted or top-dose-only effect, or effect the other way; inactive = no such curve, though single readings can be large or run the other way.
% is set by controls: 0 for no effect and ±100 for the full control effect.

This assay deals with Cytochrome P450 1A2 (Homo sapiens) (UniProt P05177). As to the kind of experiment: Cytochrome panel assay with activity outcomes. The conditions noted are these: recombinant CYP, pro-luciferin dealkylation, luminescence, p450-cyp1a2; series mostly up to 57.1 µM.
Chain of Cytochrome P450 1A2 (Homo sapiens) (P05177 whole entry, looked up): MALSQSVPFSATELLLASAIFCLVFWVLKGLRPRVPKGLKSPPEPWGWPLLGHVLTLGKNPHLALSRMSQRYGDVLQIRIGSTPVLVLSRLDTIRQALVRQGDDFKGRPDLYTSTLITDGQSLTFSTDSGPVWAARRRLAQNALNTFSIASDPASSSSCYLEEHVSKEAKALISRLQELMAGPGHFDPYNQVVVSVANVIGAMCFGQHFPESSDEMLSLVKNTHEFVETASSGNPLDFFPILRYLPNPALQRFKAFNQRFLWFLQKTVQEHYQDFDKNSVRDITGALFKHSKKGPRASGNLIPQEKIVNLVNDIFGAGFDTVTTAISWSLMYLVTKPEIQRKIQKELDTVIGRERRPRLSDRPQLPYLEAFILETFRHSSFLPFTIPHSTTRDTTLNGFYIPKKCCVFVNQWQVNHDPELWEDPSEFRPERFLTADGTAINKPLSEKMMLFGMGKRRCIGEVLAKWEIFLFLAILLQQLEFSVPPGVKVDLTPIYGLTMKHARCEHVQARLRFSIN
For the molecule `O=C(O)CC12C[C@H]3C[C@@H](CC(O)(C3)C1)C2`, the activity, negative = inhibition is -11.2% [at 11.4 µM].
With `CCS(=O)(=O)NCCc1cc2ccc(C)cc2[nH]c1=O`, the AC50 is 20 µM (active).
Same read-out and setting: the value for `COc1cccc(C(=O)N(Cc2ccccc2)Cc2cc3cc4c(cc3[nH]c2=O)OCCO4)c1` was 14.1 µM (active); that for `CCOC(=O)C1CCN(C(=O)C2CCN(c3nc4ccc(OC)cc4s3)CC2)CC1` was “inactive”; that for `CCc1ccc(N(C(=O)c2ccoc2C)C(C(=O)NC2CCCC2)c2ccc(OC)cc2)cc1` (configuration not stated) was “inactive”.
Same read-out and setting: the value for `CC(C)c1ccc(O)c(NC(=O)c2ncn[nH]2)c1` was 15.8 µM (active); that for `Cc1cc(NC(=O)c2c([N+](=O)[O-])cnn2C)no1` was “inactive”; that for `O=C1c2ccccc2C(=O)N1CCCCN(C(=O)c1ccc([N+](=O)[O-])cc1)c1ccc(Cl)cc1` was “inactive”.
On the same count and under the same terms, to `O=C(CCCCCn1c(=O)[nH]c2ccsc2c1=O)NCc1ccc2c(c1)OCO2` belongs 14.1 µM (active); to `CCC(C)C1NC(=S)N(C2CCCCC2)C1=O` (configuration not stated), “inactive”; to `CC1(C)CCCN(C(=O)N2c3ccccc3Sc3ccccc32)C1`, “inactive”.
Regarding `Cc1ccc(S(=O)(=O)N[C@@H]2COC(=O)C/C=C\[C@H](C)COC(=O)N[C@@H](C)C(=O)C/C=C\[C@H]2C)cc1`, the activity, negative = inhibition is -0.145% [at 11.4 µM].
As to `COc1ccc2c(c1)c(CC(=O)O)c(C)n2Cc1ccc(Cl)cc1`, the concentration at half-maximal activity (AC50) was 31.6 µM (active).
Take `Cc1ccccc1NC(=O)OCc1cn(-c2ccc(Cl)cc2)nn1`: the AC50 was 0.447 µM (active).
Consider `O=C(Nc1ccccc1)c1ccccc1CC[N+](=O)[O-]`, for which the AC50 is 15.8 µM (active).
Still for that read-out and setting: the value for `Cc1nc2c(O)cccc2c(=O)[nH]1` was 15.8 µM (active); that for `CCC(C)NS(=O)(=O)c1ccc(OCC(=O)Nc2ccc3c(c2)OCCO3)cc1` (configuration not stated) was “inactive”.
In the case of `O=C1CCCC=C1[C@H](O)c1ccc([N+](=O)[O-])cc1`, the activity, negative = inhibition is -7.01% [at 11.4 µM].
Regarding `CCC(Sc1nc(C)cc(=O)[nH]1)C(=O)Nc1nc2c(s1)CCCC2` (configuration not stated), the AC50 was 12.6 µM (active).
For `NNC(=O)c1nn(-c2ccc(Cl)cc2)ccc1=O`, the AC50 was 15.8 µM (active).
Still for that read-out and setting: to `Cc1ccc(SCc2[nH]nc3c2C(C(C)C)C(C#N)=C(N)O3)cc1` (configuration not stated) belongs 12.6 µM (active); to `COc1ccc2[nH]cc(CCNc3ncncc3-c3ccccc3Cl)c2c1`, 0.631 µM (active); to `CS(=O)(=O)N1N=C(c2ccc(Br)cc2)CC1c1ccc2c(c1)OCO2` (configuration not stated), 3.55 µM (active).
The same measure, in the same setting: the value for `COc1ccc(CC(=O)Nc2ccc(-c3nnc(-c4ccccc4)o3)cc2)cc1` was “inactive”.
The same measure, in the same setting: to `CC(C)NC(=O)CSc1nnc(C2CC2)n1-c1ccccc1` belongs “inactive”; to `O=c1c(-c2cccs2)nc2cncnc2n1-c1ccccc1`, 12.6 µM (active); to `Cc1ccc(C)c(/C(O)=C2\C(=O)C(=O)N(Cc3cccnc3)C2c2cccnc2)c1` (configuration not stated), 25.1 µM (active).
For the molecule `Cc1cc(NC(=O)C2CCCC2)n(-c2nc3ccccc3[nH]2)n1`, the AC50 was 2.82 µM (active).
On the same count and under the same terms, the value for `CN(Cc1ccco1)c1ncnc2ccc(-c3ccoc3)cc12` was 2.51 µM (active); that for `COc1cccc(Nc2ncc3ncc(=O)n(CCC#N)c3n2)c1` was 1 µM (active); that for `CC1CN(C(=O)COc2ncnc3ccccc23)CC(C)O1` (configuration not stated) was “inactive”.
`CCCCC(=O)Nc1ccc(C)c(O)c1`: the AC50 is 3.55 µM (active).
On the same count and under the same terms, the value for `O=C1c2ccccc2C(=O)N1CC(=O)N1c2ccccc2CCc2ccccc21` was “inactive”.
Take `c1ccc(-c2nc3ccccc3o2)nc1`: the AC50 is 0.501 µM (active).
With `CCN1C(=O)[C@H]2[C@@H]3[C@H](O)[C@H](O)CC(=O)[C@H]3CC[C@H]2C1=O`, the activity, negative = inhibition is -11.3% [at 11.4 µM] and -4.71% [at 11.4 µM].
As to `Cc1cc2ccccc2n1CCNC(=O)c1ccccc1`, the AC50 is 4.47 µM (active).
Same read-out and setting: the value for `COc1cc(/C=C2/C(=N)N3C=CSC3=NC2=O)ccc1OCCCOc1c(C)cccc1C` was 3.55 µM (active).
As to `COC(=O)C(NNc1ccccc1)(NC(=O)c1ccccc1F)C(F)(F)F` (configuration not stated), the AC50 result is “inactive”.
Still for that read-out and setting: to `COc1ccc(Oc2ncc3ncc(=O)n(C4CC4)c3n2)cc1` belongs 5.01 µM (active); to `CC(=O)n1nc(-c2ccco2)nc1N`, 10 µM (active).
The same measure, in the same setting: the value for `COc1cc(C(=O)NC(=S)Nc2ccc3oc(=O)ccc3c2)cc(OC)c1OC` was “inactive”; that for `CCN(CC(=O)NCc1cccs1)S(=O)(=O)c1ccc(C(C)C)cc1` was “inactive”; that for `Cc1[nH]c2c(C)cccc2c1CCNC(=O)c1ccc2c(c1[N+](=O)[O-])C(=O)c1ccccc1C2=O` was “inactive”.
The same measure, in the same setting: the value for `O=C(/C=C/c1cccc([N+](=O)[O-])c1)NCCN1CCOCC1` was “inactive”.
Turning to `COC(=O)CC[C@@H](C)[C@H]1CC[C@H]2[C@H]3CC[C@H]4C[C@@H]5CC[C@@]4(C)C3(O5)[C@@H](Br)[C@@H](Br)[C@@]12C`, the activity, negative = inhibition is -8.93% [at 11.4 µM].
In the case of `O=C(CN(CC1CCCO1)C(=O)CNS(=O)(=O)c1ccc(Cl)cc1)NCCc1ccccc1` (configuration not stated), the AC50 entry is “inactive”.
Still for that read-out and setting: to `O=C(NCCNC[C@@H](O)COc1ccc(O)cc1)N1CCOCC1` belongs “inactive”; to `CC1(C)CC(=O)C(C=NCCN2CCN(C(=S)Nc3ccc(F)cc3)CC2)=C(O)C1`, “inactive”; to `O=C(OC1CCN(c2ncc(C(F)(F)F)cc2Cl)CC1)c1cccc(C(F)(F)F)c1`, “inactive”.
Still for that read-out and setting: to `Cc1c(Cl)cccc1NC(=O)c1ccc(-n2ccnc2)nc1` belongs 0.794 µM (active); to `Oc1ccccc1-c1cc(-c2ccccc2)no1`, 1.26 µM (active).
Consider `CC(=O)O[C@H]1CC[C@@]2(C)C(=CC[C@@H]3[C@@H]4CC[C@H](c5cc(C(F)(F)F)n(C(C)=O)n5)[C@]4(C)CC[C@@H]32)C1`, for which the activity, negative = inhibition was -13.7% [at 11.4 µM].
As for `Oc1c(Cl)cc(C(c2cc(Cl)c(O)c(Cl)c2)C(c2cc(Cl)c(O)c(Cl)c2)c2cc(Cl)c(O)c(Cl)c2)cc1Cl`, the concentration at half-maximal activity (AC50) was 0.794 µM (active).
The same measure, in the same setting: to `COc1ccc(C(=O)N2CCC3(CCCN(C)C3)CC2)cc1` belongs “inactive”; to `O=C(O)[C@H]1CCCN(CCC=C(c2ccccc2)c2ccccc2)C1`, “inactive”.
Take `CC(=O)NC1(c2ccc(F)cc2)CCN(C(=O)Nc2ccc(F)cc2F)CC1`: the AC50 entry was “inactive”.
With `O=C1C[C@@H](O)[C@@H](O)[C@H]2[C@@H]3C(=O)N(Cc4ccccc4)C(=O)[C@@H]3CC[C@H]12`, the activity, negative = inhibition is 7.93% [at 11.4 µM] and -5.24% [at 11.4 µM].
